Assay outcomes (PubChem)
Shiga toxin inh: inhibitors of Shiga toxin in Vero cells; inhibition, % at 38.7 µM; Vero cells, Shiga toxin protein synthesis inhibition reporter; actives 9.2% (n = 290,000); AID 2315; in the data active means inhibition mostly above about 28%, no sharp cut-off; inactive means mostly below about 43%
AmpC inh no detg: blocks E. coli AmpC beta-lactamase in detergent-free assay | P00811 | AmpC nitrocefin hydrolysis, absorbance 480 nm, 0.0001% Triton | Potency, µM (series often up to 57.1 µM), hits mostly inhibitors | actives 0.52% (n = 330,000) | AID 485341; further: nearly all actives have a fitted effect of over 20% in size
Target sequence (P00811 whole entry, looked up): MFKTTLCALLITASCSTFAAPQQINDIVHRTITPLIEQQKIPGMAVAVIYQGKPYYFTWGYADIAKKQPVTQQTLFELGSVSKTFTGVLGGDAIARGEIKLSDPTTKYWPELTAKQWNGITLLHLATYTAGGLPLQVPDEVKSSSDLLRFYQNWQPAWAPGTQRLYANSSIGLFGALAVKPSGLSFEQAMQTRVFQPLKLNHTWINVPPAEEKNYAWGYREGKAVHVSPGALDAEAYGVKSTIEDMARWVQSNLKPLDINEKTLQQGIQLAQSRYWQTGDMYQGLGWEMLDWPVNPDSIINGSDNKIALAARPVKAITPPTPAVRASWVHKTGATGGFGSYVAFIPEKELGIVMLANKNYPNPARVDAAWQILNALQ
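AmpC (5.3 nM in the dispensed reagent) in 20 mM phosphate pH 7.0 with 0.01% (detergent screen) or 0.0001% Triton X-100 was preincubated with compounds for 15 min at room temperature. Nitrocefin was then added from an 800 uM solution, and hydrolysis was followed at 480 nm.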
NS1 inh: influenza NS1 inhibition | AID 2326 | actives 0.4% (n = 270,000) | Potency, µM (doses to about 46.1 µM); calls by dose curve; further: actives are rising curves; nearly all actives have a fitted effect of over 50% in size
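Growth recovery, yeast-based: influenza A NS1 expressed in S. cerevisiae causes slow growth, and suppressors are detected by OD600. The parent strain without NS1 is used as positive control.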
AmpC detergent: blocks E. coli AmpC beta-lactamase in detergent assay; AmpC hydrolysis of nitrocefin, absorbance 480 nm, 0.01% Triton; Potency, µM (titrated, usually from 114 µM), usual class: inhibitors; actives 0.041% (n = 370,000); further: nearly all actives have a fitted effect of over 25% in size
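20 mM phosphate pH 7.0 + 0.01% (detergent screen) or 0.0001% Triton X-100; 5.3 nM AmpC reagent; cpd preinc 15 min RT; nitrocefin (800 uM stock) to start; A480 q20 s × 4 min; Activity was normalised to no-enzyme and no-compound control wells.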
Cycloheximide cs: counter-screen hit for Shiga toxin inhibitors, cycloheximide; cell reporter, cycloheximide protein synthesis inhibition counterscreen; max response, %; actives 12% (n = 300,000); in the data active means max response mostly above about 13%, no sharp cut-off; inactive means mostly below about 14%; further: read at 38.3 µM for the half of the compounds with a filed dose
Large screens that a line does not name were inactive. Only a selection was taken, and hits are over-represented in it overall. Unless noted, the call rests on the fitted dose curve; in most records, active means well fitted curve in the direction sought with a large enough effect; inconclusive means small, poorly fitted or top-dose-only effect, or another doubt; inactive means no such curve, though single readings can be large; an effect the other way counts as inactive or inconclusive.

Cc1ccc(S(=O)(=O)N2CCCC2)cc1C(=O)NCCN1CCOCC1	Shiga toxin inh 28, Cycloheximide cs 29
O=C(/C=C/Nc1cccc([N+](=O)[O-])c1)c1cccs1	Shiga toxin inh 89, Cycloheximide cs 32
COc1cc(/C=c2\sc3n(c2=O)C(c2ccccc2)C(c2ccccc2)=NN=3)ccc1O (stereo not drawn)	none
COCC1CCN(Cc2nc(COc3ccccc3)no2)C1 (stereo not drawn)	Shiga toxin inh 31, Cycloheximide cs 15
CCOc1ccc(NC(=O)c2cc3ccccc3cc2O)cc1	Shiga toxin inh 60, AmpC detergent inconclusive, Cycloheximide cs 30
Cc1cc(C)cc(NC(=O)C2CCN(c3nc4ccccc4nc3C(F)(F)F)CC2)c1	none (no result: Shiga toxin inh, AmpC inh no detg, NS1 inh, Cycloheximide cs)
CC(=O)Nc1ccc2nc(SCCOc3ccccc3Cl)sc2c1	none (no result: Shiga toxin inh, AmpC inh no detg, NS1 inh, Cycloheximide cs)
Cc1ccc(/C=N/NC(=O)c2cc(C)oc2C)o1	Cycloheximide cs 15.4
CN1CCN(C2(CNC(=O)c3ccc([N+](=O)[O-])cc3)CCCCC2)CC1	none (no result: Shiga toxin inh, AmpC inh no detg, NS1 inh, Cycloheximide cs)
O=C(N/N=C/c1c(O)n(C2CC2)c(=S)[nH]c1=O)c1ccccc1O	Cycloheximide cs 25
CCOC(=O)c1sc(=NC(=O)c2ccc(OC)c(OC)c2)n(C)c1C	Shiga toxin inh 86, AmpC detergent inconclusive
CC(N=C1NS(=O)(=O)c2ccccc21)C(=O)N1CCc2ccccc2C1 (stereo not drawn)	Shiga toxin inh 46, Cycloheximide cs 19
CCCN1CCC(=O)N([C@H](CSc2ccccc2)c2ccccc2)CC1	Cycloheximide cs 24
CCn1cnc2cc(NC(=O)c3ccc(C)cc3)ccc21	Shiga toxin inh 49.4, Cycloheximide cs 44.4
COc1ccc(N2CC(C(=O)Nc3ccc4c(c3)OCCO4)CC2=O)cc1 (stereo not drawn)	AmpC detergent inconclusive
O=C(Nc1ccc(Cl)cc1)N1CCC(c2nc(-c3ccccc3Cl)no2)CC1	none
Cc1cc2c(cc1C)/C(=N/NC(=O)c1ccccn1)CCC2	Shiga toxin inh 49, Cycloheximide cs 53
Cc1nc(N2CCN(C(=O)c3cccs3)CC2)c2c3c(sc2n1)CCCC3	AmpC detergent 35µM
CC(C)c1ccc(-c2nc(N3CCCCC3)[nH]c(=O)c2C#N)cc1	none
COCCNC(=O)CCCn1c(SCC(=O)Nc2cccc(C)c2)nc2c(sc3ccccc32)c1=O	none (no result: Shiga toxin inh, AmpC inh no detg, NS1 inh, Cycloheximide cs)
Cc1cc2c(cc1C)NC(c1c(C)n(C)n(-c3ccccc3)c1=O)C1=C(CC(C)(C)CC1=O)N2 (stereo not drawn)	Shiga toxin inh 39, Cycloheximide cs 19
N#Cc1nc(COc2ccccc2)oc1NCCCn1ccnc1	Shiga toxin inh 33, Cycloheximide cs 27
O=C1c2ccccc2-c2nc3ccccc3nc21	Cycloheximide cs 29
Cc1ccc(-c2ccc(SCC(=O)N3CCc4ccccc43)nn2)cc1	none
CC1=NN(c2ccccc2)C(=O)C1N=Nc1ccccc1 (stereo not drawn)	Shiga toxin inh 108.9, Cycloheximide cs 21.2
O=C1C(Cl)=C(Nc2ccc(F)cc2)C(=O)N1CCc1ccccc1	Shiga toxin inh 82, Cycloheximide cs 59
O=C(CN1CCN(Cc2ccccc2Cl)C1=O)NCCCN1CCOCC1	none
O=c1c2ccccc2nc(SCc2cn3ccsc3n2)n1-c1ccc(F)cc1	none
CCC(=O)N1c2ccccc2-c2nnc(SC)nc2OC1c1ccc(N(C)C)cc1 (stereo not drawn)	AmpC detergent inconclusive
CCN(CC)CCCNC(=O)c1ccc2c(c1)sc1nc(-c3ccc(C)cc3)cn12	none (no result: Shiga toxin inh, AmpC inh no detg, NS1 inh, Cycloheximide cs)
CCOC(=O)c1c(NC(=O)COC(=O)Cc2n[nH]c(=O)c3ccccc23)sc(C(=O)NC)c1C	none (no result: Shiga toxin inh, NS1 inh, AmpC detergent, Cycloheximide cs)
COC(=O)c1cc2ccsc2n1Cc1ccccc1F	none
Cc1cc(C(=O)N/N=C2\CC(=O)CC(C)(C)C2)c(C)n1-c1ccc(F)cc1	none
Oc1ccc(CNc2ccc(C(F)(F)F)cc2Cl)c2cccnc12	none (no result: Shiga toxin inh, NS1 inh, Cycloheximide cs)
CCc1ccc(CN(C(=O)c2oc3ccccc3c2C)C2CCS(=O)(=O)C2)cc1 (stereo not drawn)	none
CCc1ccc(Nc2cc(=O)n(C3CCCCC3)c(=O)[nH]2)cc1	Shiga toxin inh 87, Cycloheximide cs 30
Cc1ccc(C(=O)Nc2ccccc2Cl)cc1	Cycloheximide cs 37 (no result: Shiga toxin inh)
CC(C)(C)c1ccc(C(=O)NCCCNC(=O)c2ccco2)cc1	none
Cc1ccccc1COC(=O)CNC(=O)c1sc2ccccc2c1Cl	none (no result: Shiga toxin inh, NS1 inh, Cycloheximide cs)
CC1CN(C(=O)N2CCC(C(=O)NCCCc3ccccc3)CC2)c2cc(Cl)ccc2O1 (stereo not drawn)	none (no result: Shiga toxin inh, AmpC inh no detg, NS1 inh, Cycloheximide cs)
C/C(=N/NC(=O)c1cccc(C)c1)c1c(O)cc(C)oc1=O	Shiga toxin inh 61.4, AmpC detergent inconclusive, Cycloheximide cs 31.2
COc1cc(Cl)c(C)cc1NC(=O)c1ccc(CN2C(=O)CCn3nc(C)cc32)cc1	none (no result: Shiga toxin inh, AmpC inh no detg, NS1 inh, Cycloheximide cs)
COc1ccc(Cl)cc1NC(=O)Nc1cc(C)on1	Shiga toxin inh 60.9, Cycloheximide cs 36.3
O=S(=O)(N/N=C1/CC(c2ccccc2)Oc2ccccc21)c1ccc(Br)cc1 (stereo not drawn)	AmpC detergent inconclusive, Cycloheximide cs 28
CC(=O)Nc1ccc(-c2csc(NNC(=O)c3ccccc3)n2)cc1	NS1 inh inconclusive
CC(C)(C)C(=O)Nc1cc2nn(-c3ccccc3)nc2cc1Cl	Shiga toxin inh 86, Cycloheximide cs 47
Cc1cc(C(=O)Nc2sc(C)c(C)c2C#N)no1	Shiga toxin inh 59, Cycloheximide cs 41
C=CCN1C(=O)c2ccc(C(=O)OCC(=O)Nc3ccc(S(N)(=O)=O)cc3)cc2C1=O	AmpC detergent inconclusive (no result: Shiga toxin inh, NS1 inh, Cycloheximide cs)
CCc1nnc(NS(=O)(=O)c2ccc(N/C=C\C(=O)c3ccc4ccccc4c3)cc2)s1	AmpC inh no detg inconclusive, Cycloheximide cs 24
S=C(N/N=C/c1ccco1)NC1CC2CCC1C2 (stereo not drawn)	Shiga toxin inh 73, AmpC detergent inconclusive, Cycloheximide cs 44
O=C(O)c1ccccc1C(=O)c1cccs1	AmpC detergent inconclusive
O=C(Nc1ccccc1C(=O)O)c1cncc(Br)c1	none
COc1ccc2sc(NC(=O)NC(=O)c3c(Cl)cccc3Cl)nc2c1	Cycloheximide cs 18.8
CCC(=O)Nc1ccc(Cl)c(NC(=O)c2cccnc2)c1	none
COc1ccc(/C=C(\C#N)C(=O)NCC2CCCO2)cc1OC (stereo not drawn)	none
N#CCCN(C(=O)COC(=O)CCc1nc2ccccc2c(=O)[nH]1)c1ccc(F)cc1	none (no result: Shiga toxin inh, NS1 inh, Cycloheximide cs)
CCCCC[C@]12Cc3ccccc3C(O1)C1=C(CC(C)(C)CC1=O)O2	AmpC detergent inconclusive
Nc1c(-c2ccc(Cl)cc2)cnc2c(-c3ccc(F)cc3)cnn12	Shiga toxin inh 88, Cycloheximide cs 34
Cc1ccccc1NN1C(=O)C=CC1=O	AmpC inh no detg 0.14µM
CC(C)C(Nc1ncnc2c1oc1ccccc12)C(=O)O (stereo not drawn)	none
